In the supplement of paper PMC8371130:
Structures can show the parent of a compound that is named as a salt.

Test system: HL-1
Test: relative cell viability (CellTiter-Glo) vs DMSO control (% of DMSO control); higher = more viable cells
Outline: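 HL-1 mouse atrial cardiomyocytes were plated in 384-well plates at 1000 cells per well together with compounds at 40, 200, 1000 or 5000 nM in 0.01% DMSO. One day later, cells went to a hypoxic workstation (1% O2) for 48 h, then were reoxygenated for 24 h in a normal incubator, or stayed in normoxia for the same time. Cell viability was read by CellTiter-Glo luminescence and normalised to vehicle-treated control cells.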

[1] = oxygen condition: hypoxia 48 h (1% O2) + reoxygenation 24 h, 40 nM
[2] = oxygen condition: hypoxia 48 h (1% O2) + reoxygenation 24 h, 200 nM
[3] = oxygen condition: hypoxia 48 h (1% O2) + reoxygenation 24 h, 1000 nM
[4] = oxygen condition: hypoxia 48 h (1% O2) + reoxygenation 24 h, 5000 nM
[5] = oxygen condition: normoxia 72 h, 40 nM
[6] = oxygen condition: normoxia 72 h, 200 nM
[7] = oxygen condition: normoxia 72 h, 1000 nM
[8] = oxygen condition: normoxia 72 h, 5000 nM

| SMILES | relative cell viability [1] | relative cell viability [2] | relative cell viability [3] | relative cell viability [4] | relative cell viability [5] | relative cell viability [6] | relative cell viability [7] | relative cell viability [8] |
| --- | --- | --- | --- | --- | --- | --- | --- | --- |
| CCCN[C@H]1CCc2nc(N)sc2C1 [Pramipexole] | 103 | 103 | 101 | 108 | 98.2 | 98.9 | 107 | 108 |
| CN(C)CCc1c[nH]c2ccc(C[C@H]3COC(=O)N3)cc12 [Zolmitriptan] | 105 | 104 | 104 | 110 | 108 | 104 | 102 | 102 |
| O=C(c1ccc(OCCN2CCCCC2)cc1)c1c(-c2ccc(O)cc2)sc2cc(O)ccc12 [Evista] | 111 | 107 | 106 | 54 | 112 | 107 | 109 | 68.7 |
| CS(=O)(=O)Nc1ccc([N+](=O)[O-])cc1Oc1ccccc1 [Nimesulide] | 105 | 105 | 109 | 103 | 108 | 105 | 102 | 104 |
| Cc1cccc(N(C)C(=S)Oc2ccc3ccccc3c2)c1 [Tolnaftate] | 91.4 | 102 | 100 | 105 | 102 | 101 | 105 | 103 |
| CCCCc1nc(Cl)c(CO)n1Cc1ccc(-c2ccccc2-c2nnn[nH]2)cc1 [Losartan potassium] | 111 | 107 | 114 | 108 | 103 | 108 | 108 | 110 |
| CCC[C@@H]1C[C@@H](C(=O)N[C@@H]([C@H]2O[C@H](SC)[C@H](O)[C@@H](O)[C@H]2O)[C@@H](C)O)N(C)C1 [Lincomycin hydrochloride] | 93.1 | 103 | 103 | 103 | 99 | 98.3 | 100 | 97 |
| Clc1ccc(C(Cn2ccnc2)OCc2ccc(Sc3ccccc3)cc2)c(Cl)c1 (stereo not given) [Fenticonazole nitrate] | 102 | 102 | 105 | 107 | 102 | 98 | 101 | 104 |
| N=C(N)NC(=O)c1nc(Cl)c(N)nc1N [Amiloride hydrochloride dihydrate] | 101 | 106 | 107 | 118 | 101 | 102 | 106 | 111 |
| COc1ccc(C[C@@H]2c3cc(OC)c(OC)cc3CC[N@+]2(C)CCC(=O)OCCCCCOC(=O)CC[N@@+]2(C)CCc3cc(OC)c(OC)cc3[C@H]2Cc2ccc(OC)c(OC)c2)cc1OC [Cisatracurium besylate] | 108 | 100 | 107 | 109 | 105 | 103 | 109 | 128 |
| Nc1nc(F)nc2c1ncn2[C@@H]1O[C@H](COP(=O)(O)O)[C@@H](O)[C@@H]1O [Fludarabine Phosphate] | 115 | 108 | 119 | 113 | 108 | 115 | 119 | 111 |
| CN1CCN(C2=Nc3cc(Cl)ccc3Nc3ccccc32)CC1 [Clozapine] | 105 | 104 | 105 | 99.9 | 96 | 108 | 113 | 102 |
| Nc1nnc(-c2cccc(Cl)c2Cl)c(N)n1 [Lamotrigine] | 107 | 102 | 108 | 117 | 106 | 96.1 | 115 | 117 |
| CCCc1nn(C)c2c(=O)[nH]c(-c3cc(S(=O)(=O)N4CCN(C)CC4)ccc3OCC)nc12 [Sildenafil citrate] | 99.7 | 102 | 105 | 104 | 107 | 103 | 101 | 109 |
| CC(C)C[C@H](NC(=O)[C@H](CCc1ccccc1)NC(=O)CN1CCOCC1)C(=O)N[C@@H](Cc1ccccc1)C(=O)N[C@@H](CC(C)C)C(=O)[C@@]1(C)CO1 [Carfilzomib] | 3.62 | 3.8 | 4.12 | 3.78 | 3.3 | 4.04 | 3.72 | 3.71 |
| COc1ccc2c(c1)C(=O)N(CCc1ccc(S(=O)(=O)NC(=O)NC3CCCCC3)cc1)C(=O)C2(C)C [Gliquidone] | 97.7 | 108 | 102 | 113 | 96.6 | 114 | 110 | 116 |
| O=C1[C@H](CC[C@H](O)c2ccc(F)cc2)[C@@H](c2ccc(O)cc2)N1c1ccc(F)cc1 [Ezetimibe] | 111 | 104 | 108 | 115 | 111 | 112 | 116 | 112 |
| Cc1cccc(Nc2ccccc2C(=O)O)c1C [Mefenamic acid] | 96.6 | 93.4 | 102 | 113 | 100 | 105 | 111 | 110 |
| CCOC(=O)c1ncn2c1CN(C)C(=O)c1cc(F)ccc1-2 [Flumazenil] | 104 | 107 | 100 | 115 | 107 | 98.5 | 104 | 106 |
| O=C(O)c1ccc(NC(=O)[C@H](Cc2ccc(O)cc2)NC(=O)c2ccccc2)cc1 [Bentiromide] | 104 | 104 | 101 | 102 | 103 | 106 | 99.5 | 111 |
